153 variants from a collection of fitness landscapes (doi:10.1126/science.1257360) can be followed below.

In all, about 140,000 sequences were measured (“enrichment ratio after two sorts for PhoP signalling”: median about 0, highest 2% from about 11 on). The sample as a whole holds a higher share of the highest values than the screen did.

B1: PhoQ; a variant is named by its letters at X, in order, P23837 (parent)
chain: MKKLLRLFFPLSLRVRFLLATAAVVLVLSLAYGMVALIGYSVSFDKTTFRLLRGESNLFYTLAKWENNKLHVELPENIDKQSPTMTLIYDENGQLLWAQRDVPWLMKMIQPDWLKSNGFHEIEADVNDTSLLLSGDHSIQQQLQEVREDDDDAEMTHSVAVNVYPATSRMPKLTIVVVDTIPVELKSSYMVWSWFIYVLSANLLLVIPLLWVAAWWSLRPIEALAKEVRELEEHNRELLNPATTRELTSLVRNLNRLLKSERERYDKYRTTLTDLTHSLKTPLXXLQXXLRSLRSEKMSVSDAEPVMLEQISRISQQIGYYLHRASMRGGTLLSRELHPVAPLLDNLTSALNKVYQRKGVNISLDISPEISFVGEQNDFVEVMGNVLDNACKYCLEFVEISARQTDEHLYIVVEDDGPGIPLSKREVIFDRGQRVDTLRPGQGVGLAVAREITEQYEGKIVAGESMLGGARMEVIFGRQHSAPKDE

Variants of B1 are the subject of the assay. As to the kind of experiment: enrichment ratio after two sorts for PhoP signalling (ratio (wild type AVST 3.29)); higher = more functional. To be noted: with PhoP (E. coli).
For the variant ISMG, the enrichment ratio was determined as 1.17.
Under WDMF stands no more than 0.25; under KSIQ, no more than 0.25.
On to WNCS, for which the enrichment ratio is no more than 0.25.
Take TCTK: the enrichment ratio was found to be 5.27.
With TCDW, the enrichment ratio is no more than 0.25.
Under KCTI stands no more than 0.25.
As for TCTH, the enrichment ratio amounted to 3.96.
For TCTS, the enrichment ratio was found to be 17.5.
Take KCTA: the enrichment ratio is no more than 0.25.
As for TCTA, the enrichment ratio amounted to 11.4.
Take TCTC: the enrichment ratio is 11.4.
Under TCIC stands no more than 0.25; under TCNK, no more than 0.25; under TCTI, 17.1.
As for TCTE, the enrichment ratio is no more than 0.25.
Turning to WMFM, the enrichment ratio is no more than 0.25.
As for HQPT, the figure is no more than 0.25; as for PYKQ, no more than 0.25; as for WRPH, no more than 0.25.
Regarding LLYS, the enrichment ratio is no more than 0.25.
Regarding VMRN, the enrichment ratio was no more than 0.25.
With AANR, the enrichment ratio was no more than 0.25.
With IGAM, the enrichment ratio was no more than 0.25.
In the case of SVEG, the enrichment ratio was no more than 0.25.
On to NHNM, for which the enrichment ratio is no more than 0.25.
As for VWYA, the figure is no more than 0.25.
Consider SFCD, for which the enrichment ratio is no more than 0.25.
Turning to SSCV, the enrichment ratio amounted to 18.4.
On to SSCG, for which the enrichment ratio is 12.6.
As for KSCG, the enrichment ratio was 1.82.
As to TSCG, the enrichment ratio came to 7.32.
Regarding FSCQ, the enrichment ratio amounted to 7.11.
As to SSCI, the enrichment ratio came to 24.5.
As to SSCQ, the enrichment ratio was found to be 13.4.
As to SSCE, the enrichment ratio worked out at 3.26.
For SLCV, the enrichment ratio came out at 7.13.
As to SSCS, the enrichment ratio was determined as 9.51.
On to SSQP, for which the enrichment ratio is no more than 0.25.
Turning to SPCV, the enrichment ratio was no more than 0.25.
Consider AHKE, for which the enrichment ratio was no more than 0.25.
As for PMIW, the figure is no more than 0.25; as for RAKS, no more than 0.25; as for VANQ, no more than 0.25.
As for IINC, the figure is no more than 0.25; as for VHNE, no more than 0.25.
Turning to SDFS, the enrichment ratio was no more than 0.25.
Take PMPC: the enrichment ratio is no more than 0.25.
With KFDS, the enrichment ratio is no more than 0.25.
As for YAQF, the enrichment ratio was no more than 0.25.
On to EIRD, for which the enrichment ratio was no more than 0.25.
In the case of SSCL, the enrichment ratio stood at 18.7.
Under SSNL stands 3.91; under SSWL, 10.6; under WSRR, no more than 0.25.
On to ELIY, for which the enrichment ratio is no more than 0.25.
Consider KGHE, for which the enrichment ratio is no more than 0.25.
Consider VIMF, for which the enrichment ratio is no more than 0.25.
For TCHH, the enrichment ratio is 26.2.
As for FCHH, the figure is no more than 0.25; as for TTTS, 14.1; as for CSTS, no more than 0.25.
In the case of YTHH, the enrichment ratio was no more than 0.25.
As for KCHH, the enrichment ratio was no more than 0.25.
TTHH: the enrichment ratio is 11.8.
Consider TTTC, for which the enrichment ratio was 5.52.
On to CTTS, for which the enrichment ratio was 16.8.
With KSHH, the enrichment ratio is no more than 0.25.
On to LTTS, for which the enrichment ratio is no more than 0.25.
With YTTS, the enrichment ratio is no more than 0.25.
Consider SRLA, for which the enrichment ratio was no more than 0.25.
Take NNFT: the enrichment ratio is no more than 0.25.
As to PAYF, the enrichment ratio was no more than 0.25.
Turning to PHQG, the enrichment ratio was no more than 0.25.
As for LARQ, the enrichment ratio was no more than 0.25.
On to VYWL, for which the enrichment ratio was no more than 0.25.
HTSP: the enrichment ratio is no more than 0.25.
As for QDNG, the figure is no more than 0.25; as for PCTP, no more than 0.25.
For KNRD, the enrichment ratio was no more than 0.25.
Consider PYIP, for which the enrichment ratio was no more than 0.25.
SDAL: the enrichment ratio is no more than 0.25.
On to TCES, for which the enrichment ratio is no more than 0.25.
Consider VDIK, for which the enrichment ratio is no more than 0.25.
Consider KVYK, for which the enrichment ratio was no more than 0.25.
HCSM: the enrichment ratio is no more than 0.25.
For CLFG, the enrichment ratio was no more than 0.25.
Turning to NIPT, the enrichment ratio is no more than 0.25.
As for TTNH, the figure is 12.2.
For the variant YTTK, the enrichment ratio was no more than 0.25.
Take YTTH: the enrichment ratio was no more than 0.25.
As for YTNH, the enrichment ratio was no more than 0.25.
LTNH: the enrichment ratio was no more than 0.25.
For the variant KSTK, the enrichment ratio was no more than 0.25.
Consider TTTK, for which the enrichment ratio is 16.7.
As for TTKH, the figure is no more than 0.25.
Take TTTH: the enrichment ratio was found to be 20.3.
With ENFF, the enrichment ratio was no more than 0.25.
Turning to VSFD, the enrichment ratio worked out at 0.544.
LAEF: the enrichment ratio was no more than 0.25.
As for YEFI, the enrichment ratio is no more than 0.25.
Turning to TRCW, the enrichment ratio was no more than 0.25.
Turning to YFRG, the enrichment ratio is no more than 0.25.
As to GFVM, the enrichment ratio was no more than 0.25.
As for RLME, the figure is no more than 0.25; as for QHMY, no more than 0.25.
Consider DMCM, for which the enrichment ratio was no more than 0.25.
As for YWCM, the figure is no more than 0.25.
As for LECK, the figure is 1.26.
TECM: the enrichment ratio turned out to be 31.3.
As for FECM, the figure is 5; as for MECM, 36.6.
For the variant TECK, the enrichment ratio was found to be 4.11.
In the case of LNCM, the enrichment ratio was no more than 0.25.
On to FNCM, for which the enrichment ratio came out at 5.18.
As for MACM, the figure is no more than 0.25; as for NECM, 28.2; as for LECM, 17.2.
On to QCSI, for which the enrichment ratio was no more than 0.25.
As to QACK, the enrichment ratio was no more than 0.25.
Under GTRW stands no more than 0.25; under TLVA, no more than 0.25; under TYNL, 3.68.
As for RPMT, the figure is no more than 0.25.
As for HVPY, the enrichment ratio was no more than 0.25.
As to WMTR, the enrichment ratio is no more than 0.25.
Take WIHI: the enrichment ratio is no more than 0.25.
With WFNQ, the enrichment ratio is no more than 0.25.
As for HCCF, the enrichment ratio is no more than 0.25.
As for NQVC, the enrichment ratio is no more than 0.25.
With TQEG, the enrichment ratio is no more than 0.25.
For the variant TQED, the enrichment ratio is no more than 0.25.
Regarding TGWG, the enrichment ratio stood at 5.4.
In the case of KSWG, the enrichment ratio is no more than 0.25.
As for TQGD, the enrichment ratio was 2.92.
Consider TQWG, for which the enrichment ratio worked out at 18.3.
Under WQVC stands no more than 0.25.
With TQVC, the enrichment ratio is 14.3.
For TQVG, the enrichment ratio came to 12.2.
Under TQVA stands 3.07; under TQMD, 63.
Under IQCQ stands no more than 0.25; under ACAH, 4.6; under GLLF, 4.76.
Take NFMP: the enrichment ratio was no more than 0.25.
For the variant LLRY, the enrichment ratio was no more than 0.25.
As for VNTC, the figure is no more than 0.25; as for IRDH, no more than 0.25; as for EIET, no more than 0.25.
As for MPTT, the figure is no more than 0.25; as for KEKC, no more than 0.25; as for VMIT, no more than 0.25.
On to TQQG, for which the enrichment ratio amounted to 16.8.
